From PubChem BioAssay
Many of the other results were omitted from the sample, so hits are more common in it than they were.
RVFV N-RNA FP: RVFV nucleocapsid-RNA interaction inhibition | P21700 | RVFV N-RNA binding, fluorescence polarization; active compounds read low | % bound, % (no concentration beside the values) | actives 0.1% (n = 20,000) | AID 651828; in the data active = % bound below about 75%
Target sequence (P21700 whole entry, looked up): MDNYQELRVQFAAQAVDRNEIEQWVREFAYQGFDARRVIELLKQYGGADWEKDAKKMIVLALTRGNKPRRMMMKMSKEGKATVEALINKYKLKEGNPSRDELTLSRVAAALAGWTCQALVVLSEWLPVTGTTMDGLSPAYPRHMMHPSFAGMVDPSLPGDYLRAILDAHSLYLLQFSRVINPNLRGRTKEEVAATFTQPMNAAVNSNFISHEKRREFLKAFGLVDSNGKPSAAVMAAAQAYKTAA
The depositor's hits bear a star; ! = repeats disagree.

SMILES	RVFV N-RNA FP
COc1ccc(Cl)cc1N1C(=O)CC(NC(C)(C)C)C1=O (stereo not given)	97.5
O=C(NNc1ccc(F)cc1)c1cc(Cl)nc(OCC(F)(F)F)c1	90.6
CN1c2ccsc2C(=O)CS1(=O)=O	86.4
O=C(CC1S/C(=N/N=C/c2ccco2)NC1=O)Nc1ccc(Cl)cc1 (stereo not given)	73.1*
Cc1ccc(-c2nn3c(CC#N)nnc3c3ccccc23)cc1	98.5
O=C(/C=C/c1ccc(F)cc1)NC(=S)NN1CCOCC1	89.2
CCN(CC)Cc1c(O)ccc2c1O/C(=C\c1ccc(C(=O)OC)cc1)C2=O	58.5
O=c1cccccc1NC1CCCCC1	99.2
OCCN=Cc1[nH]c2ccccc2c1O	54.9*
Cc1cc(C)cc(N2CC(c3nc4ccccc4n3C(C)C)CC2=O)c1 (stereo not given)	100.9
COc1ccc(C)c2sc(NN)nc12	98.1
CC1CCCCC1NC(=O)CSc1ccccc1 (stereo not given)	94.0
COC(=O)c1c(O)cn(-c2ccc(C)c(C)c2)c1C	95.8
Cc1ccc(C(=O)c2cnc3cc4c(cc3c2N2CCCCC2)OCO4)cc1	95.7
CCc1c(C)c2ccc(O)c(CN(C)C)c2oc1=O	92.3
CC1(C)NC(=O)N(CCOc2ccc(F)cc2)C1=O	99.3
N#Cc1cccc(CSc2nnc(Nc3ccccc3)n2-c2ccccc2)c1	97.0
CCCCc1cc(=O)oc2c(CN(C)C)c(O)ccc12	91.9
CC[C@@]1(O)C(=O)OCc2c1cc1n(c2=O)Cc2cc3c(CN(C)C)c(O)ccc3nc2-1	43.7*
O=C(CN1CCOCC1)N/N=C/c1ccccc1	97.2
CC(CN(C)C)CN1c2ccccc2CCc2ccccc21 (stereo not given)	93.8
COC(=O)C1=CN(CC(C)C)C=C(C(=O)OC)C1c1cccs1	99.3
O=C(Cc1ncc(-c2ccccc2)cn1)c1ccccc1	91.5
Cc1nc(COP(=O)(O)O)cc(CN(CCN(CC(=O)O)Cc2cc(COP(=O)(O)O)nc(C)c2O)CC(=O)O)c1O.[Mn]	97.3
CCNC(=O)CC1S/C(=N\N=C\c2ccc(C)o2)NC1=O (stereo not given)	95.3
SMILES	RVFV N-RNA FP
O=C(O)CSc1nnc2n1-c1ccc(Cl)cc1NN2	55.9*
COc1cc(NC(C)CCCN)c2ncccc2c1 (stereo not given)	94.6
CC(C)(C)c1cc(C#N)cc(C(C)(C)C)c1O	90.4
COC(=O)c1cccc(NC(=O)CC(C)C)c1	104.3
CSCC[C@H](NC(=O)[C@H](Cc1c[nH]c2ccccc12)NC(=O)[C@H](C)NC(=O)OC(C)(C)C)C(=O)N[C@@H](CC(=O)O)C(=O)N[C@@H](Cc1ccccc1)C(N)=O	103.9
CCCCc1ccc(NC(=O)CSCC(N)=O)cc1	97.3
O=C(O)c1ccc(-c2ccccc2)cc1	95.5
O=C1C=CC(=CN(O)c2ccccc2)C=C1	89.3
CCOC(=O)/C(C#N)=C/N1CCCC1c1cccs1 (stereo not given)	92.4
Cc1ccc(Cl)cc1N1C(=O)CC(N2CCC(C(N)=O)CC2)C1=O (stereo not given)	89.4
Cc1cc(C)nc(Nc2ccc(Nc3ccccc3)cc2)n1	99.9
Cc1cccc(C(=O)N2CC(C)CC(C)C2)c1 (stereo not given)	96.6
CCCc1cc(=O)n2[nH]c(-c3ccc(I)cc3)cc2n1	106.4
C=CCN=Cc1c(O)[nH]c2ccccc12	94.2
O=C(NCCCSc1ccccn1)Nc1nccs1	86.3
COc1ccccc1C(=O)N1CCCc2cc(C)ccc21	94.9
CCSc1nnc(-c2ccccc2)n1-c1ccccc1	97.7
CC1CCOC2(CCC(C(C)(C)C)CC2)O1 (stereo not given)	113.2
COc1ccc2oc(=O)c(C(=O)NC3CCCCC3C)cc2c1 (stereo not given)	100.1
CC1=C(C(=O)OC(C)(C)C)C(c2cccc(Cl)c2)NC(=O)N1 (stereo not given)	92.2
CCN(CC)c1ccc(C=Nc2ccc(C#N)cc2)cc1	94.0
O=C(/C=C/c1ccco1)NC(=S)N1CCNC(=O)C1CC(=O)OCC1CCCO1 (stereo not given)	89.4
CCOC(=O)c1c(C)oc(-c2ccccc2)c1S(=O)(=O)N1CCN(c2ncc(C(F)(F)F)cc2Cl)CC1	90.8
CC1(C)Cn2c(nnc2-c2ccccc2)S1	92.2
CCc1c(C(=O)OC)nn(-c2ccc(OC)cc2)c(=O)c1C#N	101.0
SMILES	RVFV N-RNA FP
COc1ccc2c(c1)O/C(=C\c1cccc(OC(=O)N3CCOCC3)c1)C2=O	97.1
O=C(NCc1ccco1)c1ccc(-c2cc3ccccc3oc2=O)cc1	91.5
CCOc1ccc(NC(=O)C(C)NS(=O)(=O)c2ccc(C)cc2)cc1 (stereo not given)	101.0
CC(=O)Oc1ccccc1C(=O)N(C(C)C)C(C)C	82.8
OCC(O)CN=Cc1c(O)[nH]c2ccccc12 (stereo not given)	92.3
COc1ccc(Cl)cc1NC(=O)Nc1cc(C)nc2ccccc12	100.4
CCN(CC)Cc1c(O)ccc2c1O/C(=C\c1ccccc1Cl)C2=O	50.7*
N#Cc1ccc(CSc2cnc3ccccc3n2)cc1	99.0
CC1CCN(CCCC(=O)c2ccc(F)cc2)CC1	95.7
CSc1ccc(C(=O)Nc2nnc(C3=COCCO3)o2)cc1	94.0
COC(=O)c1cc(C23CC4CC(CC(C4)C2)C3)oc1C	89.9
S=c1oc(-c2ccccc2)nn1CN1CCCCC1	95.4
Oc1ccc(C2C=CCC2)cc1 (stereo not given)	101.1
CCCCSc1nnc(Cn2c(=O)sc3ccccc32)n1C	97.2
N/C(COc1ccc(-c2nnco2)cc1)=N\OC(=O)c1cccc(C(F)(F)F)c1	91.2
COc1ccc(/C=C/C(=O)N(CC(C)C)CC(C)C)cc1	103.1
Oc1ccc2nnc3c(Br)cnn3c2c1	41.1*
O=C(CN1C(=O)c2ccccc2C1=O)N1CCCC1	92.3
O=C(CCn1c(=O)oc2ccccc21)Nc1ccc(Cl)cc1	89.9
O=C(CSc1nc(=O)n(Cc2ccncc2)c2c1CCCC2)Nc1ccccc1	92.4
C=CCSc1ncnc2c1cnn2-c1ccc(Cl)cc1	98.3
CC(C)(C)C(=O)/C=C(/N)c1ccncc1	102.9
